{
  "source": "PubChem BioAssay AID602292",
  "about": "(National Center for Advancing Translational Sciences (NCATS), 2012)",
  "note": "The whole screen tested about 1,300 compounds, of which about 380 (29%) were called active. Not shown: some 37% with an inconclusive outcome. Calls follow the shape of the dose curve; as a rule, active = well fitted inhibition curve with a large enough effect; inconclusive = small, poorly fitted or top-dose-only effect; inactive = flat fitted curve, though single readings scatter. Some of the results follow. Entries that show only a call come without a potency. Potency is read from the fitted curve at half-maximal effect.",
  "data": [
    {"target": "Thyrotropin receptor (Homo sapiens) (UniProt P16473)", "sequence (P16473 whole entry, looked up)": "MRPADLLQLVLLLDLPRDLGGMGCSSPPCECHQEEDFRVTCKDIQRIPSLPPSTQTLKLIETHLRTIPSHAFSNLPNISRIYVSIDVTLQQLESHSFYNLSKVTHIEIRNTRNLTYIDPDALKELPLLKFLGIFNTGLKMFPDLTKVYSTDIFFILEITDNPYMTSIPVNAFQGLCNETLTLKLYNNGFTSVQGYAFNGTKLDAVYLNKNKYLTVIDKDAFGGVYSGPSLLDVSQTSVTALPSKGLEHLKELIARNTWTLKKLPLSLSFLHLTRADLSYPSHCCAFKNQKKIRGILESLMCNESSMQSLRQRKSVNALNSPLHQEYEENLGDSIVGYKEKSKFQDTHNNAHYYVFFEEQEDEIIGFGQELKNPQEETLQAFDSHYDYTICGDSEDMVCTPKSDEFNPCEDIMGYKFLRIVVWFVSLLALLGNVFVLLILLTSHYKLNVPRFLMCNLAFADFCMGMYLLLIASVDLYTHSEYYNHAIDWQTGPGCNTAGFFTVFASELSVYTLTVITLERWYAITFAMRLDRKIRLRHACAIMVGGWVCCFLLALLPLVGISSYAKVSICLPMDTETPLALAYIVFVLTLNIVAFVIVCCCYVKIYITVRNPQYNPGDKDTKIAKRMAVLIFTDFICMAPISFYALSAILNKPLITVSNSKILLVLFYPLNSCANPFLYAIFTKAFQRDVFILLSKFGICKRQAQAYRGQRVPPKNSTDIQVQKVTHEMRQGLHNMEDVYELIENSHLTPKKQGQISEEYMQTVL", "experiment": "qHTS for antagonists of the Thyroid Stimulation Hormone Receptor: Hit Validation in Primary Screen; also: nearly all actives have a fitted effect of over 80% in size", "details": "TSHR-expressing cells, cAMP antagonist mode; series mostly up to 58 µM", "in_short": "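Competitive HTRF detected cAMP in lysates of TSHR cells, read 30 minutes after antibody and d2 addition at room temperature. Before lysis, cells had 2 hours at 37 deg C with compound plus EC80 TSH, 4nM final.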", "values": [
      {"smiles": "O=c1[nH]c(=O)c2nnc(N/N=C/c3ccccc3F)nc2[nH]1", "Potency": "inactive"},
      {"smiles": "O=C(N/N=C/c1cccc(Oc2ccc([N+](=O)[O-])cc2[N+](=O)[O-])c1)c1cncc(Br)c1", "Potency": "30.1 µM (active)"},
      {"smiles": "Brc1ccc(CNc2ccc3ncccc3c2)cc1", "Potency": "23.9 µM (active)"},
      {"smiles": "COc1ccc(F)cc1CN1CCN(C(=O)CCC(=O)Nc2nnc(CC(C)C)s2)CC1", "Potency": "inactive"},
      {"smiles": "Cc1cc(C)n2c(C)nnc2c1", "Potency": "inactive"},
      {"smiles": "COc1ccc(CCNC(=O)c2cccc3c2C(=O)N(C2CCCCC2)C3)cc1OC", "Potency": "inactive"},
      {"smiles": "O=C(COC(=O)C12CC3CC(CC(Br)(C3)C1)C2)Nc1cccc(S(=O)(=O)N2CCOCC2)c1", "Potency": "23.9 µM (active)"},
      {"smiles": "Cc1ccccc1Oc1cc(-n2ncc(Cl)c(Cl)c2=O)ncn1", "Potency": "12 µM (active)"},
      {"smiles": "O=C(COc1ccc(-c2ccccc2)cc1)Nc1cccnc1", "Potency": "37.9 µM (active)"},
      {"smiles": "CCOc1ccc(-n2c(SCC(=O)NC(C)CC)nc3n[nH]c(C)c3c2=N)cc1", "note": "(stereo not given)", "Potency": "inactive"},
      {"smiles": "Cc1ccc(CN2C(=O)c3ccccc3Sc3ccc(C(=O)NCCN4CCOCC4)cc32)cc1", "Potency": "inactive"},
      {"smiles": "COc1ccc(CC(=O)Oc2cc(C)ccc2C)cc1", "Potency": "inactive"},
      {"smiles": "CCCn1nc([N+](=O)[O-])c(C(C#N)c2nc3ccccc3o2)c(Cl)c1=O", "note": "(stereo not given)", "Potency": "6.01 µM (active)"},
      {"smiles": "Cc1ccccc1NC(=O)Cc1nc(COC(=O)c2cccc([N+](=O)[O-])c2)cs1", "Potency": "inactive"},
      {"smiles": "CCC1CCCCN1S(=O)(=O)c1ccc(NC(=O)c2nc(S(C)(=O)=O)ncc2Cl)cc1", "note": "(stereo not given)", "Potency": "9.53 µM (active)"},
      {"smiles": "NC(=O)c1ccc(CN2CCc3ccccc3C2)cc1", "Potency": "inactive"},
      {"smiles": "CC(C)(CNC(=O)C1c2ccccc2-c2ccccc21)N1CCOCC1", "Potency": "inactive"},
      {"smiles": "COc1ccc(NS(=O)(=O)c2cc(-c3cnc(C4CC4)o3)ccc2C)cc1", "Potency": "26.9 µM (active)"},
      {"smiles": "Cc1cc(C(=O)CSc2nc3ccccc3[nH]2)c(C)n1CC1CCCO1", "note": "(stereo not given)", "Potency": "21.3 µM (active)"},
      {"smiles": "COc1ccc(-n2nc(C(=O)NCC(=O)Nc3cc(OC)c(OC)c(OC)c3)c3ccccc3c2=O)cc1OC", "Potency": "inactive"},
      {"smiles": "CC1=C/C(=N\\OS(=O)(=O)c2ccccc2)C(C)=CC1=O", "Potency": "4.78 µM (active)"},
      {"smiles": "CC(C)CC(=O)NC(NC(=S)Nc1sc2c(c1C#N)CCCC2)C(Cl)(Cl)Cl", "note": "(stereo not given)", "Potency": "23.9 µM (active)"},
      {"smiles": "CCN(CCCNC(=O)Cn1ncc2c([nH]c3ccc(C)cc32)c1=O)c1cccc(C)c1", "Potency": "inactive"},
      {"smiles": "Cc1ccc(S(=O)(=O)N(CC(=O)NCc2ccccn2)c2ccc(Cl)cc2)cc1", "Potency": "inactive"},
      {"smiles": "C[C@@H](NC(=O)[C@@H]1Cc2ccccc2CN1)C(=O)NC1CCCCC1", "Potency": "inactive"},
      {"smiles": "COc1cccc(NC(=O)Nc2nc(-c3ccc(OC)c(OC)c3)cs2)c1", "Potency": "15.1 µM (active)"},
      {"smiles": "O=C(Nc1cc(Sc2nc3ccccc3s2)cc([N+](=O)[O-])c1)c1ccccc1F", "Potency": "inactive"},
      {"smiles": "Cc1nnc(SCC(=O)Nc2nonc2C)s1", "Potency": "inactive"},
      {"smiles": "COC(=O)CSc1nc(NCc2ccccc2)nc(N(C)C)n1", "Potency": "inactive"},
      {"smiles": "CC(=O)N1c2ccc(S(=O)(=O)NCCC(=O)Nc3cccc(Cl)c3)cc2CC1C", "note": "(stereo not given)", "Potency": "inactive"},
      {"smiles": "COc1ccc(-c2cn(CCCOCc3ccccc3)nn2)cc1", "Potency": "inactive"},
      {"smiles": "O=c1cc(C(F)(F)F)[nH]c2ccc(OC(F)(F)F)cc12", "Potency": "9.53 µM (active)"},
      {"smiles": "Cn1nnnc1SCC1=C(C(=O)O)N2C(=O)C(NC(=O)C3CC3c3ccccc3)C2SC1", "note": "(stereo not given)", "Potency": "inactive"},
      {"smiles": "CC(=O)Oc1c(I)cc(I)cc1C(=O)Nc1ccc(Cl)cc1", "Potency": "1.9 µM (active)"},
      {"smiles": "COC(CNC(=O)c1cn(C)c2ccc(S(=O)(=O)N3CCOCC3)cc2c1=O)OC", "Potency": "inactive"},
      {"smiles": "COc1ccc(CCNC(=O)c2ccc(Cl)c(S(=O)(=O)N3CCCCCC3)c2)cc1", "Potency": "16.9 µM (active)"},
      {"smiles": "CCC(C)NC(=O)CN1C(=O)CSc2ccc(S(=O)(=O)N3CCCC3)cc21", "note": "(stereo not given)", "Potency": "inactive"},
      {"smiles": "O=C(Oc1c(Br)cc([N+](=O)[O-])cc1Br)c1cccnc1", "Potency": "4.26 µM (active)"},
      {"smiles": "O=C1S/C(=C\\c2ccc(O)c([N+](=O)[O-])c2)C(=O)N1c1ccccc1Cl", "Potency": "9.53 µM (active)"},
      {"smiles": "O=C(O)c1ccc(Cl)cc1Nc1nc2cc(Cl)ccc2o1", "Potency": "26.9 µM (active)"}
    ]}
  ]
}
